According to ChEMBL document CHEMBL2218924, “A broad activity screen in support of a chemogenomic map for kinase signalling research and drug discovery” (Biochem J, 2013):

These compounds were tested against Receptor-interacting serine/threonine-protein kinase 2 (Homo sapiens) (UniProt O43353). Conditions: at 1 µM.
Sequence of Receptor-interacting serine/threonine-protein kinase 2 (Homo sapiens) (O43353 whole entry): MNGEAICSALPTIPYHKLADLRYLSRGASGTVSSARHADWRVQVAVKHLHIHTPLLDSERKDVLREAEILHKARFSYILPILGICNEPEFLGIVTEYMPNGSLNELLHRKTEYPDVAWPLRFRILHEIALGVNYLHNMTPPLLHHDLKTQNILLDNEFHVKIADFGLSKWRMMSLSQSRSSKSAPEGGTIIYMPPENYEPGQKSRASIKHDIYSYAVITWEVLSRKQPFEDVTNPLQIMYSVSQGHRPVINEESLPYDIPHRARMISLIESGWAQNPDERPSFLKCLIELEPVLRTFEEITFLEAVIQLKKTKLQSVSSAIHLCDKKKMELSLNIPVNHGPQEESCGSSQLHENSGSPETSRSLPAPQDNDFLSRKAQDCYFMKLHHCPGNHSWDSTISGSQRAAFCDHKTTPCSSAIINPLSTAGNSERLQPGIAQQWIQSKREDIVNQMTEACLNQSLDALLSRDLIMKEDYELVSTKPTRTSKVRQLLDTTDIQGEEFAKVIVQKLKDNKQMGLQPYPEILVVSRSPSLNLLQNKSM

Point of comparison: O=c1c(-c2ccc(F)cc2)c(-c2ccncc2)[nH]n1-c1ccc(Cl)cc1, residual activity 47%. Against it:
- O=C1NC(=O)C(c2cn(CCCO)c3ncccc23)=C1c1cnccn1 — higher, 94%
- CCN(CC)CCNC(=O)c1c(C)[nH]c(/C=C2\C(=O)Nc3ccc(Cl)cc32)c1C — higher, 62%
- Nc1nccc(-c2c(-c3ccc(F)cc3)ncn2C2CCNCC2)n1 — lower, 43%
- O=C1Nc2ccccc2/C1=C\c1c(Cl)[nH]c2ccccc12 — higher, 84%
- COc1cc2c(cc1OC)-c1n[nH]c(Nc3cccc(F)c3)c1C2 — lower, 30%
- CCN1/C(=C/C(C)=O)Sc2ccc(OC)cc21 — higher, 71%
- COc1ccc(CNC(=O)Nc2ncc([N+](=O)[O-])s2)cc1 — higher, 79%
- Oc1cccc(-c2nc(N3CCOCC3)c3oc4ncccc4c3n2)c1 — higher, 89%
- COc1cc2nccc(Oc3ccc(NC(=O)Nc4cc(C)on4)c(Cl)c3)c2cc1OC — lower, 21%
- Nc1nc(Nc2ccc(S(N)(=O)=O)cc2)nn1C(=O)c1c(F)cccc1F — higher, 62%
- CCCCc1c(-c2ccc(OC)cc2)[nH]c2nccnc12 — higher, 67%
- O=C1NC(=O)C(c2cn(CCCn3ccnc3)c3ccccc23)=C1Nc1ccccc1 — higher, 78%
- O=C(c1cc2cc(O)ccc2[nH]1)c1cc2cc(O)ccc2[nH]1 — lower, 18%
- c1ccc(-c2cnc(Nc3ccc(OCCN4CCCC4)cc3)s2)cc1 — lower, 43%
- NC(=O)c1ccc(-c2nc(-c3ccc4c(c3)OCCO4)c(-c3ccccn3)[nH]2)cc1 — higher, 55%

The compounds below were run against Receptor-interacting serine/threonine-protein kinase 2 (Homo sapiens) (UniProt O43353). Conditions: at 10 µM.

Point of comparison: O=c1c(-c2ccc(F)cc2)c(-c2ccncc2)[nH]n1-c1ccc(Cl)cc1, residual activity 19%. Against it:
- O=C1NC(=O)C(c2cn(CCCO)c3ncccc23)=C1c1cnccn1 — higher, 87%
- CCN(CC)CCNC(=O)c1c(C)[nH]c(/C=C2\C(=O)Nc3ccc(Cl)cc32)c1C — higher, 27%
- Nc1nccc(-c2c(-c3ccc(F)cc3)ncn2C2CCNCC2)n1 — lower, 16%
- O=C1Nc2ccccc2/C1=C\c1c(Cl)[nH]c2ccccc12 — higher, 60%
- COc1cc2c(cc1OC)-c1n[nH]c(Nc3cccc(F)c3)c1C2 — lower, 17%
- CCN1/C(=C/C(C)=O)Sc2ccc(OC)cc21 — higher, 60%
- COc1ccc(CNC(=O)Nc2ncc([N+](=O)[O-])s2)cc1 — higher, 81%
- O=C1NC(=O)C(c2c[nH]c3ccccc23)=C1c1c[nH]c2ccccc12 — higher, 74%
- Oc1cccc(-c2nc(N3CCOCC3)c3oc4ncccc4c3n2)c1 — higher, 86%
- O=C(Nc1ccc(Cl)cc1)c1ccccc1NCc1ccncc1 — higher, 78%
- Nc1nc(Nc2ccc(S(N)(=O)=O)cc2)nn1C(=O)c1c(F)cccc1F — higher, 41%
- CCCCc1c(-c2ccc(OC)cc2)[nH]c2nccnc12 — higher, 82%
- O=C1NC(=O)C(c2cn(CCCn3ccnc3)c3ccccc23)=C1Nc1ccccc1 — higher, 77%
- O=C(c1cc2cc(O)ccc2[nH]1)c1cc2cc(O)ccc2[nH]1 — lower, 6%
- c1ccc(-c2cnc(Nc3ccc(OCCN4CCCC4)cc3)s2)cc1 — lower, 17%
- NC(=O)c1ccc(-c2nc(-c3ccc4c(c3)OCCO4)c(-c3ccccn3)[nH]2)cc1 — lower, 18%
- O=c1cc(N2CCOCC2)oc2c(-c3ccccc3)cccc12 — higher, 74%
- COc1ccc2c(c1)c(C1=C(c3c[nH]c4ccccc34)C(=O)NC1=O)cn2CCCN(C)C — higher, 64%
